# Rows were chosen to be rich in hits. Some 2.4% of all compounds tested hit in one or more screens of this group.
# HTT-AS promoter: Primary qHTS for Identification of Small Molecule Activators of Huntingtin-Antisense Promoter Activity; HEK293 HTT-AS promoter firefly luciferase reporter, 24 h; response scale: percent change from vehicle, -100% = no light; Potency, µM (titrated, usually from 57.5 µM), for the others: at the highest dose activity change, positive = activation, usual class: activators; AID 1508624, 2021; 48,000 compounds, 0.24% hits; further: nearly all actives have a fitted effect of over 55% in size
#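 HEK293 luciferase promoter-reporter cells (2,500/well) plated 24 h, then compounds added at up to 57.5 uM final for 24 h at 37 °C. Firefly luminescence by Dual-Glo, normalized to vehicle (0%) and zero RLU (-100%).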
# NTMT1 inhibitor: Primary qHTS for Inhibitors of N-terminal methyltransferase 1 (NTMT1): MTaseGlo Assay. N-terminal Xaa-Pro-Lys N-methyltransferase 1 (Homo sapiens), Q9BV86. NTMT1 MTase-Glo SAH luminescence, purified enzyme. Potency, µM (series often up to 114 µM), inactives show at the highest dose activity change, negative = inhibition, most hits filed as inhibitors. 59,000 compounds, 2.5% hits. AID 1645870, 2021;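 further: plate controls were DMSO vehicle for no effect and no enzyme for full effect; nearly all actives have a fitted effect of over 65% in size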
# Target sequence (Q9BV86 whole entry, looked up): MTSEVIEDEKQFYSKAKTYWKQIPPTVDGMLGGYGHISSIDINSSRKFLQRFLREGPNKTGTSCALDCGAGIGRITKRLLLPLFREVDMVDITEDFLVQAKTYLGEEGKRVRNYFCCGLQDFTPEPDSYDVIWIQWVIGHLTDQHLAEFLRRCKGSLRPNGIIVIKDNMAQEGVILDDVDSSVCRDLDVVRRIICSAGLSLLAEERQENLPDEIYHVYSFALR
# HTT prom inh: Primary qHTS for Identification of Small Molecule Inhibitors of Huntingtin Promoter Activity; HEK293 HTT promoter firefly luciferase reporter, 24 h; Potency, µM (doses to about 57.5 µM), inactives show at the top dose activity change, negative = inhibition, most hits filed as inhibitors; 48,000 compounds, 0.93% hits; further: nearly all actives have a fitted effect of over 50% in size
#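 Firefly luciferase signal from promoter-reporter HEK293 cells was scaled between vehicle (0%) and zero RLU (-100%). Compounds were tested at final concentrations of up to 57.5 uM over 24 h at 37 degrees C. PTC124 at 50 uM final served as control inhibitor.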
# * hit, by the source's call; ? = inconclusive; . = not tested or not shown; ! = a repeat was not active; [ ] = remark or other dose. The call rests on the fitted dose curve; in most records, active means well fitted curve in the direction sought with a large enough effect; inconclusive means small, poorly fitted or top-dose-only effect, or another doubt; inactive means no such curve, though single readings can be large; an effect the other way counts as inactive or inconclusive. Potency means the concentration at half of the fitted maximal effect.
SMILES,HTT-AS promoter,NTMT1 inhibitor,HTT prom inh
C=C[C@H]1[C@H](O[C@@H]2O[C@H](CO)[C@@H](O)[C@H](O)[C@H]2O)OC=C(C(=O)OC)[C@H]1CCOC(=O)c1cc(O)c(O)c(O)c1,.,-4.1%[29.8 µM],.
Cc1ccc(S(=O)(=O)c2nnn3c2nc(NCc2ccccc2)c2sccc23)cc1,-40.6%,-7.2%,-30.5%
CSc1ncc(C(=O)Nc2ccccc2C(F)(F)F)c(-c2ccccc2)n1,-6.1%,89.1µM*,1.3%
Cc1ccc(NC(=O)C2CCCN(c3nc4ccccc4s3)C2)c(C)c1 (stereo not given),16.0%,-2.8%,-2.1%
O=C1Nc2ccc(I)cc2C1=Cc1cc(Br)c(O)c(Br)c1,1.0%,17.1µM*,-3.2%
Fc1ccc(-n2ncc3c(NCCCc4ccccc4)ncnc32)cc1,8.91µM*,1.1%,27.1%
O=C(NC1CCCc2c1cnn2-c1ccc(F)cc1F)c1cnon1 (stereo not given),.,6.6%,.
Cc1ccc(-c2ccc(=O)n(CC(=O)N(C3CCCCC3)C3CC3)n2)cc1,.,2.1%,.
COc1ccc2nc3cc(Cl)ccc3c(Nc3cc(CN4CCCC4)c(O)c(CN4CCCC4)c3)c2n1,-6.2%,?,8.8%
Cc1ccc(C(=O)NC(c2ccco2)c2cc(Cl)c3cccnc3c2O)cc1 (stereo not given),.,11.8%,.
Cc1nc2cc(-c3ccccc3)nn2c(C)c1CCC(=O)NCc1cccc(Cl)c1,-71.2%,-1.1%,12.6µM*
CCc1ccc(S(=O)(=O)N2CCN(c3ccc(Cl)c(Cl)c3)CC2)cc1,-30.9%,15.6%,-24.5%
COc1ccc(Cn2c(CO)cnc2SCc2ccc(F)cc2)cc1,-31.6%,89.1µM*,31.6µM*
Cc1ccc(C)c(N2CCN(C(=O)c3ccc(NC(=O)c4nsc5ccccc45)cc3)CC2)c1,?,-14.9%,-24.5%
COc1ccc(-c2noc(N3CCC(C(=O)N(C)c4cc(Cl)ccc4OC)CC3)n2)cc1,-70.8%,8.1%,?
CCCC12CN3CC(C)(CN(C1)C3c1cn(C)c3ccccc13)C2=O (stereo not given),-3.3%,-1.4%,-18.6%
Cc1cnc(-c2ccccc2C(C)C)nc1NC(C)c1ccc(-c2cccnc2)cc1 (stereo not given),.,7.8%,.
COCCN1C(=O)c2ccccc2NC1c1ccc(OC)c(COc2c(C)cc(NC(C)=O)cc2C)c1 (stereo not given),.,13.1%,.
N#C/C(=C\c1ccc(O)c(O)c1)C(=O)NCCCNC(=O)/C(C#N)=C/c1ccc(O)c(O)c1,.,1.26µM*,.
CCOc1ccc2nc(N(Cc3cccnc3)C(=O)c3cccs3)sc2c1,?,-9.9%,27.6%
CC(=O)c1ccc(C(=O)Nc2nnc(-c3ccco3)o2)cc1,.,3.0%,.
CCOc1ccc(CCNC(=O)CCCc2cc(-c3ccc(OCC)cc3)on2)cc1,-77.5%,-2.9%,0.316µM*
Cc1cc(OI)c(C(C)C)cc1-c1cc(C(C)C)c(OI)cc1C,-3.6%,17.8µM*,10.7%
C=CC(=O)Nc1cc(Nc2ncc(Cl)c(-c3c[nH]c4ccccc34)n2)c(OC)cc1N(C)CCN(C)C,.,20µM*,.
COc1c2cc(c(O)c1OC)-c1cc(ccc1O)CCC(O)CCCC2 (stereo not given),.,-1.5%[29.8 µM],.
SMILES,HTT-AS promoter,NTMT1 inhibitor,HTT prom inh
NS(=O)(=O)c1ccc(S(=O)(=O)Nc2cccc3c(Cl)c[nH]c23)cc1,.,0.7%,.
O=C1[C@H](O[C@@H]2O[C@H](CO)[C@@H](O)[C@H](O)[C@H]2O)Oc2ccccc2N1O,.,9.6%[29.8 µM],.
O=C(NCCN1CCN(c2cccc3c2OCCO3)CC1)c1ccc(F)cc1,.,1.7%[57.5 µM],.
COc1cccc(NC(=O)Cn2nc3c4ccccc4n(Cc4cccc(F)c4)cc-3c2=O)c1,-39.1%,-21.2%,-18.8%
Cn1ccc2cc3c(cc21)CCN3C(=O)Nc1cccnc1,?,79.4µM*!,22.8%
O=C(CN(Cc1cccc2ccccc12)C1CC1)Nc1ccc(N2CCOCC2)cc1,.,1.3%,.
Nc1ncnc2nc(-c3ccc(N4CCOCC4)nc3)cc(-c3cccc(Br)c3)c12,-35.3%,1.12µM*,14.6%
COc1ccc2c(c1)Oc1nc(-c3ccc(C)cc3)nc(SCC(=O)Nc3cccc(C(=O)O)c3)c1C2,.,22.4µM*,.
